Source: PubChem BioAssay (NCATS)
Records with an inconclusive call do not appear. The source made the active and inactive calls. Unless noted, the call rests on the fitted dose curve; in most records, active means well fitted curve in the direction sought with a large enough effect; inconclusive means small, poorly fitted or top-dose-only effect, or another doubt; inactive means no such curve, though single readings can be large; an effect the other way counts as inactive or inconclusive.

Legend:
[1] = target: Lysosomal acid glucosylceramidase (Homo sapiens) (UniProt P04062); assay: Glucocerebrosidase-p2 (AID 348; in the data active means potency below about 10 µM; further: potency means the concentration at half of the fitted maximal effect); conditions: purified GBA, blue fluorogenic substrate, 40 min
Chain of Lysosomal acid glucosylceramidase (Homo sapiens) (P04062 whole entry, looked up): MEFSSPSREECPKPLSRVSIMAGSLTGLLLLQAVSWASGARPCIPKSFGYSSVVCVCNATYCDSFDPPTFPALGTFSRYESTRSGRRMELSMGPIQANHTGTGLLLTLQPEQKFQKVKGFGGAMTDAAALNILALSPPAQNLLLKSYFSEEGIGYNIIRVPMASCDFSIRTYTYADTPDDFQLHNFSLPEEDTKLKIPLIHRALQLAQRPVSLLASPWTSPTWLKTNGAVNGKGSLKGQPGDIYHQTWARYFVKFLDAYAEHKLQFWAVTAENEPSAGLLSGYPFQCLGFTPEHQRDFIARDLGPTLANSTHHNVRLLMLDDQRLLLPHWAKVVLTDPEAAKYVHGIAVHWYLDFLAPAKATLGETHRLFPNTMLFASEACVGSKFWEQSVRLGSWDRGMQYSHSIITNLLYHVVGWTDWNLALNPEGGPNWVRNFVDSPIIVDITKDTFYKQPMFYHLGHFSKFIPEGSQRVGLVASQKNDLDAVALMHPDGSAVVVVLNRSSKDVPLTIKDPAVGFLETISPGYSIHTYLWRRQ
How it was run: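 Normal human glucocerebrosidase (0.2 nM) with blue fluorogenic substrate (80 uM final) in citrate/phosphate pH 5.9 with 10mM sodium taurocholate, 0.01% tween-20; 40 min RT, NaOH/glycine stop; fluorescence Ex 365/Em 440; AC50 from a titration from 0.6 nM upwards.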

[2] = AP1 Signaling Pathway (AID 357; active means well fitted curve in either direction with a large enough effect, not every such curve was filed as active; further: on the % scale 0 is the no-effect control and ±100 the full control effect); conditions: ME-180 AP-1-bla reporter, EGF-induced, beta-lactamase ratio, 5 h; at 7.69 µM (top of the series) unless noted
How it was run: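 Modulation of EGF-driven AP-1 transcription was assessed with a beta-lactamase reporter in ME-180 cells. Compound and EC50 EGF were co-incubated 5 hours at 37 °C before 2.5-hour CCF4 loading at room temperature and dual-emission reading.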

[3] = target: Cytochrome P450 1A2 (Homo sapiens) (UniProt P05177); assay: p450-cyp1a2 (AID 410; calls by dose curve; further: potency means the concentration at half of the fitted maximal effect); conditions: recombinant CYP1A2, luciferin-ME demethylation, luminescence; series mostly up to 57 µM
Chain of Cytochrome P450 1A2 (Homo sapiens) (P05177 whole entry, looked up): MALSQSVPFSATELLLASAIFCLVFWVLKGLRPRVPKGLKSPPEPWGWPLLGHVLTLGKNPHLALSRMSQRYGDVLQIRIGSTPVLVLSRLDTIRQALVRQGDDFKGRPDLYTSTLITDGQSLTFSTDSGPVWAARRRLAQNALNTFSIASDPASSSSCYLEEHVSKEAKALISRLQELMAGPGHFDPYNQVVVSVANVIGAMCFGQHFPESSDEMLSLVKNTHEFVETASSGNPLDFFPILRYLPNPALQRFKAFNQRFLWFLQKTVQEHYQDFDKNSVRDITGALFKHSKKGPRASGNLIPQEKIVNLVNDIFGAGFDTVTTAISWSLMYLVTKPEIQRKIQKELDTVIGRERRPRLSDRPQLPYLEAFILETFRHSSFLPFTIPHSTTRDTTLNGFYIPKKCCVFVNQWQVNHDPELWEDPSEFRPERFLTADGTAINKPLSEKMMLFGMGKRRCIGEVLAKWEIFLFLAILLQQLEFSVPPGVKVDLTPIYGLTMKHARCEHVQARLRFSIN
How it was run: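 O-Demethylation of luciferin 6' methyl ether by human CYP1A2 is monitored as luciferase luminescence. Substrate sits at Km (100uM); enzyme is 20nM. Values are scaled to 57 uM furafylline as maximal inhibition.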

[4] = NFAT Signaling Pathway (AID 444; active means well fitted curve in either direction with a large enough effect, not every such curve was filed as active;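 further: carbachol stimulus at about its EC50 of 1 µM final; on the % scale 0 is the no-effect control and ±100 the full control effect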); conditions: Jurkat NFAT-bla M1, carbachol, beta-lactamase ratio, 5 h; at 7.69 µM (top of the series) unless noted
How it was run: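 Jurkat cells carrying an NFAT-driven β-lactamase reporter and co-transfected muscarinic M1 receptor were treated with compound plus carbachol (1 uM final, an EC50 level) for 5 h at 37 °C. CCF4 loading followed for 1 h at RT; 460/530 nm ratio gave %activity.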

[5] = Stat Signaling Pathway (AID 446; active means well fitted curve in either direction with a large enough effect, not every such curve was filed as active;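 further: ME-180 cervical cancer cells given 40 pM IL-6 alongside compound; SIE-controlled beta-lactamase reporter measured as 460/530 nm FRET emission ratio; on the % scale 0 is the no-effect control and ±100 the full control effect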); conditions: ME-180 SIE beta-lactamase reporter, IL-6 stimulated, 5 h; at 7.69 µM (top of the series) unless noted
How it was run: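 Compound effects on IL-6-induced STAT reporter activity were measured in ME-180 cells. After overnight culture, cells were co-treated with 40 pM IL-6 for 5 hrs before beta-lactamase substrate loading at room temperature.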

[6] = target: Glucocorticoid receptor (Homo sapiens) (UniProt P04150); assay: GR-GFP Redistribution (AID 450;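 active means compounds whose dose series gives a full or clear partial fitted curve of increased nuclear translocation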; further: potency means the concentration at half of the fitted maximal effect); conditions: U2OS GR-GFP nuclear translocation, laser cytometry, 2 h
Chain of Glucocorticoid receptor (Homo sapiens) (P04150 whole entry, looked up, the tested form may be a part): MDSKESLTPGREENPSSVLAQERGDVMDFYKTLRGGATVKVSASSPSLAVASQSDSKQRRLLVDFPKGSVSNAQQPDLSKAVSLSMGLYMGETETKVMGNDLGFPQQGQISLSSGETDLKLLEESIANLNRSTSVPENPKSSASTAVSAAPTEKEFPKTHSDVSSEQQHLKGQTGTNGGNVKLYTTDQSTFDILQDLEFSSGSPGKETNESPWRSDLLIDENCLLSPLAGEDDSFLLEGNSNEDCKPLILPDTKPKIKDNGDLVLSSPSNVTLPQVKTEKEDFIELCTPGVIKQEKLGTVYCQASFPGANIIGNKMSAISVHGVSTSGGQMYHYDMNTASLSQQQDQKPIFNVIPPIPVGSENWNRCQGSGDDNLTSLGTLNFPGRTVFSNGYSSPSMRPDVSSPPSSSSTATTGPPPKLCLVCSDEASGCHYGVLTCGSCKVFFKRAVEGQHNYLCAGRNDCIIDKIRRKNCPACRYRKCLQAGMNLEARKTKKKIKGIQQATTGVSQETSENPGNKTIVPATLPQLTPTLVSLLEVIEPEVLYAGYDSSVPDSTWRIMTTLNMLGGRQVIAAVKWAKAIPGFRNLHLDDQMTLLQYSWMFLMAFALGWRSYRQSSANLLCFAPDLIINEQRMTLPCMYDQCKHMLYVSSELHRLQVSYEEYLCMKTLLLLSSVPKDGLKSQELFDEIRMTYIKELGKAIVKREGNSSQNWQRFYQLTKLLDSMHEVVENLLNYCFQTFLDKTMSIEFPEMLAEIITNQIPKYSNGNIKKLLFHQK

[7] = target: Mitogen-activated protein kinase 10 (Mus musculus) (UniProt Q61831); assay: JNK3 AlphaScreen Assay (AID 530; active means well fitted curve in either direction with a large enough effect, not every such curve was filed as active;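 further: kinase came from lysate of stimulated human HepG2 cells; signal reports phosphorylation of biotinylated GST-cJun 1-79 at Ser73 with 10 µM ATP; on the % scale 0 is the no-effect control and ±100 the full control effect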); conditions: JNK3 lysate, c-Jun phosphorylation; series mostly up to 57.1 µM
How it was run: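 Phosphorylation of biotinylated GST-cJun(1-79) at Ser73 is measured by AlphaScreen proximity luminescence. Enzyme is JNK3 in HepG2 lysates activated with interleukin-1beta and tumor necrosis factor alpha; ATP is 10 uM final.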

[8] = target: 3',5'-cyclic-AMP phosphodiesterase 4B (Homo sapiens) (UniProt Q07343); assay: qHTS Assay for Inhibitors of PDE-IV (AID 607; active means well fitted activation curve with a large enough effect in the main read-out, with a control signal flat, not every such curve was filed as active; further: % of control where 0% means no effect); conditions: HEK293 ACTOne CNG channel cells, membrane potential fluorescence; series mostly up to 22.9 µM
Chain of 3',5'-cyclic-AMP phosphodiesterase 4B (Homo sapiens) (Q07343 whole entry, looked up): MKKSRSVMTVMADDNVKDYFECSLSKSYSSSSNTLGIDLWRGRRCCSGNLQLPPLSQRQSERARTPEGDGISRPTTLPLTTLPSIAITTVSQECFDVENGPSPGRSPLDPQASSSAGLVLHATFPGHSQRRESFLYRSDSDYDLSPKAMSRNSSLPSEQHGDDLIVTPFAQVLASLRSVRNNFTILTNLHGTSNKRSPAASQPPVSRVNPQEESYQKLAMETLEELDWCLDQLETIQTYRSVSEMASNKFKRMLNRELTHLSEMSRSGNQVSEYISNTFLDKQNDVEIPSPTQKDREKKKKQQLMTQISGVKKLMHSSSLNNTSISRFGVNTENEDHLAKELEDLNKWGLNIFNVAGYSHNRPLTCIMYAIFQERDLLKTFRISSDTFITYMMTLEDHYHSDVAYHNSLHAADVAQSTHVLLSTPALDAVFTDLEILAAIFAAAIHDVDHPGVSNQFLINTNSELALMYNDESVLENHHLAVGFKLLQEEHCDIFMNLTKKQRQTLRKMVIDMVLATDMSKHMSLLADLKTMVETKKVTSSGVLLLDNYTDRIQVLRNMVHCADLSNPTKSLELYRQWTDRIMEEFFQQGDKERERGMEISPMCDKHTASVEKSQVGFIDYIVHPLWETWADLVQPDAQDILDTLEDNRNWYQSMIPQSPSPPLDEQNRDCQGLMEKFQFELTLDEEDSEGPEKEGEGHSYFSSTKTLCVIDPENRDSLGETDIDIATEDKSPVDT
How it was run: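 ACTOne HEK293 cells carry a modified cAMP-gated CNG channel and express endogenous PDE4; plated 1000 cells/well, compounds up to 22.9 uM final. Membrane-potential dye fluorescence (ex 535/em 590) was read; parental cells received 10 uM forskolin + 100 uM RO 20-1724.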

[9] = target: Cytochrome P450 3A4 (Homo sapiens) (UniProt P08684); assay: qHTS Assay for Activators of Cytochrome P450 3A4 (AID 885); conditions: recombinant CYP3A4, Luciferin-PPXE luminescence, 60 min; series mostly up to 57.1 µM; further: nearly all actives have a fitted effect of over 65% in size
Chain of Cytochrome P450 3A4 (Homo sapiens) (P08684 whole entry, looked up): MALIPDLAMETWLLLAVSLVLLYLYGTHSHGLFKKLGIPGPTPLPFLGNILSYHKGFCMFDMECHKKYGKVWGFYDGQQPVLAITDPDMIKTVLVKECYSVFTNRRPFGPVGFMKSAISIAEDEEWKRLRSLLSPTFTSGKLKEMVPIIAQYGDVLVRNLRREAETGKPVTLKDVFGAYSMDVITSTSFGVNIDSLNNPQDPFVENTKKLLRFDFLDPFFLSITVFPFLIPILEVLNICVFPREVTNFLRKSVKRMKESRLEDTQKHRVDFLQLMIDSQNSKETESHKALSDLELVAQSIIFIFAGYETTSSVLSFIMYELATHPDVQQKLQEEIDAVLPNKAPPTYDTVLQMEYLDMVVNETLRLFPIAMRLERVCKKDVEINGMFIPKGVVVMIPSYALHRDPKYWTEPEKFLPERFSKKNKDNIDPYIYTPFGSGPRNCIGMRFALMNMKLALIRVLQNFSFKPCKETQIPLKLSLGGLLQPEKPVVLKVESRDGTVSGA
How it was run: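 CYP3A4 activity: Luciferin-PPXE O-dealkylation, 25uM substrate, 200mM KPO4, RT throughout. Read-out is luciferase luminescence; higher values reflect activation.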

[10] = qHTS Assay for Lipid Storage Modulators (AID 1519; calls by dose curve); conditions: Drosophila S3 cells, BODIPY lipid droplet/cell ratio, laser cytometry, cells loaded with oleic acid; for activity change, negative = inhibition: at 57.5 µM (top of the series)
How it was run: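 Cells seeded at 5,000 per well were treated with compounds over a concentration series and loaded with oleic acid (400 uM, as added). Lipid droplet fluorescence (488 nm excitation, 500-530 nm channel) was read by laser-scanning cytometry and normalized to 20 uM Triacsin C.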

[11] = target: Dual specificity protein kinase CLK4 (Homo sapiens) (UniProt Q9HAZ1); assay: qHTS Assay for Inhibitors of CDC-like Kinase 4 (Kinase-Glo Assay) (AID 1770); conditions: recombinant Clk4, Kinase-Glo ATP depletion luminescence; series mostly up to 66.7 µM; further: on the % scale 0 is the no-effect control and ±100 the full control effect; nearly all actives have a fitted effect of over 65% in size
Chain of Dual specificity protein kinase CLK4 (Homo sapiens) (Q9HAZ1 whole entry, looked up): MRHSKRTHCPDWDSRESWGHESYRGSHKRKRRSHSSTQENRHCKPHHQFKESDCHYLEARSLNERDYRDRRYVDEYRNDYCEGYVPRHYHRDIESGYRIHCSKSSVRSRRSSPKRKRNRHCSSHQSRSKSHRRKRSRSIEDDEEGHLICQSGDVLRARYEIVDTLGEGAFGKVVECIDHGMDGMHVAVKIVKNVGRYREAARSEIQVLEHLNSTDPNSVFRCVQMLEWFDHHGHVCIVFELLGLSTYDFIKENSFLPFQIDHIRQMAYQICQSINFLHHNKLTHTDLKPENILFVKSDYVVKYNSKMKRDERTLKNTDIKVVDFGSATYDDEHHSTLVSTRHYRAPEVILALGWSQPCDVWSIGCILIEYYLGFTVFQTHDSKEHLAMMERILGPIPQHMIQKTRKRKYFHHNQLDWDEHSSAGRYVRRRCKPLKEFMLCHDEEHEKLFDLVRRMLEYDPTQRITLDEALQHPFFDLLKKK
How it was run: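 Recombinant human Clk4 (25 nM) phosphorylated RS repeat peptide (100 uM) with 1 uM ATP in Tris pH 7.5/MgCl2/EGTA/DTT/Triton buffer for 4.5 h at room temperature. Residual ATP was quantified by Kinase-Glo luciferase luminescence.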

[12] = target: Dual specificity protein kinase CLK4 (Homo sapiens) (UniProt Q9HAZ1); assay: qHTS Assay for Inhibitors of CDC-like Kinase 4 (ADP-Glo Assay) (AID 1771); conditions: recombinant CLK4, ADP-Glo luminescence; series mostly up to 80 µM; further: on the % scale 0 is the no-effect control and ±100 the full control effect; nearly all actives have a fitted effect of over 70% in size
How it was run: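 Compounds are pin-transferred onto substrate mix (100 uM RS peptide, 1 uM ATP), then 25 nM Clk4 is added. After 1 hr at room temperature, ADP-Glo reagent runs 45 min, detection reagent 30 min, then luminescence is read.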

[13] = target: Dual specificity protein kinase CLK4 (Homo sapiens) (UniProt Q9HAZ1); assay: qHTS Assay for Inhibitors of CDC-like Kinase 4 (ADP-FP Assay) (AID 1795); conditions: Transcreener ADP fluorescence polarization; series mostly up to 50 µM; further: on the % scale 0 is the no-effect control and ±100 the full control effect; nearly all actives have a fitted effect of over 60% in size
How it was run: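 Recombinant human Clk4 (6.25 nM) phosphorylated RS repeat peptide (100 uM) with 1 uM ATP in Tris pH 7.5/MgCl2/EGTA/DTT/Triton buffer for one hour. ADP was quantified by Transcreener competitive fluorescence polarization against an ADP calibration curve.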

[14] = target: Ubiquitin carboxyl-terminal hydrolase 1 (Homo sapiens) (UniProt O94782); assay: Inhibitors of USP1/UAF1: Pilot qHTS (AID 504865); conditions: purified USP1/UAF1, Ub-rhodamine cleavage fluorescence; series mostly up to 54.9 µM;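 further: rhodamine fluorescence freed from ubiquitin-rhodamine substrate followed over time; top concentration of the series differs between compounds; on the % scale 0 is the no-effect control and ±100 the full control effect; nearly all actives have a fitted effect of over 35% in size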
Chain of Ubiquitin carboxyl-terminal hydrolase 1 (Homo sapiens) (O94782 whole entry, looked up): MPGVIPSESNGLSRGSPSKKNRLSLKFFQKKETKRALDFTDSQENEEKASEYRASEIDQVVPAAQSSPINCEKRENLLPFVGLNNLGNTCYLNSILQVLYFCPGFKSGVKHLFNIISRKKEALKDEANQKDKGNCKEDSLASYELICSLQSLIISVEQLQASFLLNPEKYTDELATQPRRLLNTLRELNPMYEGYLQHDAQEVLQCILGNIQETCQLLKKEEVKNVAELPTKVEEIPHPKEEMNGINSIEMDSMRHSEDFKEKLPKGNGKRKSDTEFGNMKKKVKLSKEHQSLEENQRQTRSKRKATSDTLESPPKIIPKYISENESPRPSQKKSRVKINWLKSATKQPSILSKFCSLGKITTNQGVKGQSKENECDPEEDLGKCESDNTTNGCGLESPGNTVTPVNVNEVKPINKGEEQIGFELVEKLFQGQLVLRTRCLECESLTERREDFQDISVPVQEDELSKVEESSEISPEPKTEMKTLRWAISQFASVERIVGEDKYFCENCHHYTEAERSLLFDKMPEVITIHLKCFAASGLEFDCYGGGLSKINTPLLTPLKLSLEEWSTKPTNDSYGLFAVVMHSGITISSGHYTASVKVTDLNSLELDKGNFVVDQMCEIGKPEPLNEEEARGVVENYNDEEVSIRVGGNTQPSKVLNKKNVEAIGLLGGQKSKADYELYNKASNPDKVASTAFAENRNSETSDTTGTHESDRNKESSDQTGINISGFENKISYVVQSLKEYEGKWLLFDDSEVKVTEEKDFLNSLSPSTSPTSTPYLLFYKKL
How it was run: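 USP1/UAF1 complex (1nM) preincubated with compound 15 min at room temperature, then Ub-Rho substrate (150nM final) added. Fluorescence read kinetically at 480/540 nm, 6 reads every 60 seconds. Buffer: 50mM HEPES pH 7.8, 0.5mM EDTA, 0.1 mg/ml BSA, 1mM TCEP, 0.01% Tween-20.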

[15] = Primary qHTS for small molecule stabilizers of the endoplasmic reticulum resident proteome: Secreted ER Calcium Modulated Protein (SERCaMP) assay (AID 1508630); conditions: SH-SY5Y GLuc-SERCaMP (Gaussia luciferase released on ER calcium loss) secretion, thapsigargin, luminescence; series mostly up to 38.4 µM; further: on the % scale 0 is the no-effect control and ±100 the full control effect
How it was run: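 The SH-SY5Y reporter protocol was run at 3 concentrations up to 38.3 uM (primary) or 11 concentrations (follow-up): 16 h compound, 100 nM thapsigargin for 4 h, then extracellular luciferase luminescence.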

[16] = target: Glucocorticoid receptor (Homo sapiens) (UniProt P04150); assay: GR-EFC Redistribution (AID 451; calls by dose curve; further: potency means the concentration at half of the fitted maximal effect); conditions: CHO-K1 GR-EFC translocation, beta-gal luminescence, 2 h
How it was run: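 CHO-K1 cells stably expressing nuclear-localized β-gal enzyme acceptor and GR fused C-terminally to the enzyme donor fragment; ligand-driven nuclear translocation restores β-gal by complementation. Compounds titrated up to 46 uM final, 2 h at 37 °C; luminescence read.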

[17] = target: Cytochrome P450 3A4 (Homo sapiens) (UniProt P08684); assay: qHTS Assay for Inhibitors and Substrates of Cytochrome P450 3A4 (AID 884); conditions: recombinant CYP3A4, Luciferin-PPXE luminescence; series mostly up to 57.1 µM; further: on the % scale 0 is the no-effect control and ±100 the full control effect; nearly all actives have a fitted effect of over 50% in size
How it was run: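 Luminescent readout of luciferin produced by CYP3A4 (20 nM) dealkylation of Luciferin-PPXE, 25 uM (its KM). NADPH-driven reaction ran 60 min at RT after 10 min compound preincubation; data scaled to 57 uM ketoconazole as 100% inhibition.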

[18] = target: Cytochrome P450 2C19 (Homo sapiens) (UniProt P33261); assay: qHTS Assay for Inhibitors and Substrates of Cytochrome P450 2C19 (AID 899); conditions: recombinant CYP2C19, luciferin-H EGE luminescence; series mostly up to 57.1 µM; further: potency means the concentration at half of the fitted maximal effect; nearly all actives have a fitted effect of over 60% in size
Chain of Cytochrome P450 2C19 (Homo sapiens) (P33261 whole entry, looked up): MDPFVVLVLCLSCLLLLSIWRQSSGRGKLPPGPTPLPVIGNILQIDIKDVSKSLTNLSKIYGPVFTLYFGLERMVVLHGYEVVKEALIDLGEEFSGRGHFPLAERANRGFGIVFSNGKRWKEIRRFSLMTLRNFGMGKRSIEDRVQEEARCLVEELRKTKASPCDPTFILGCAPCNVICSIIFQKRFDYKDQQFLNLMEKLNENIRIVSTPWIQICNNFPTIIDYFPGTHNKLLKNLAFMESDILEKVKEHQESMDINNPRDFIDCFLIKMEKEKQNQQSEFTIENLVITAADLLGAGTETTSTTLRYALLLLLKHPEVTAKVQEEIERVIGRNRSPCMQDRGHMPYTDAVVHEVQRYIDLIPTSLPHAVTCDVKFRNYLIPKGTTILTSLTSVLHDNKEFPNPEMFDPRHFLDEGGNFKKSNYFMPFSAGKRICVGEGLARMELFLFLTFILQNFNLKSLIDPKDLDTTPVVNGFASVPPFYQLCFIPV
How it was run: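 NADPH-dependent conversion of Luciferin-H EGE (10uM, at KM) by 5nM enzyme in 50mM KPO4, 60 min at 37C following 10 min compound preincubation. Stopped with luciferin detection buffer; luminescence read after 20 min.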

[19] = qHTS Assay for Identification of Small Molecule Agonists for Hypoxia Response Element Signaling Pathway (AID 914; active means well fitted activation curve with a large enough effect in the signal ratio, with a control signal flat, not every such curve was filed as active; the % refers to the signal ratio; further: % of control where 0% means no effect); conditions: ME-180 (cervical carcinoma) HRE-bla reporter, beta-lactamase ratio, CoCl2, 17 h; activation: stronger effect = higher value
How it was run: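 Compounds in a titration series were added to ME-180 reporter cells alongside an EC50 level of CoCl2. After 17 hours, beta-lactamase activity was read as the 460nm/530nm emission ratio of CCF4, giving AC50 values.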

[20] = measured here: cell count channel max response
[21] = measured here: lipid channel max response

COCCn1c(=O)c(C)nc2cnc(Oc3ccc(OC)cc3)nc21
active: Potency [3] 15.8 µM
29.1%: max response [10, 20]
inactive: Potency [1] > 11.4 µM | activity change, negative = inhibition [2] -18.9% | activity change, negative = inhibition [4] 7.53% | activity, negative = inhibition [5] -8.21% | Potency [6] > 9.22 µM | outcome [7] | Potency [8] | Potency [9] | activity change, negative = inhibition [10] 1.21% | Potency [11] | Potency [12] | Potency [13] | Potency [14] | Potency [15]
27.3%: max response [10, 21]

c1ccc(Nc2cc(-c3ccoc3)ncn2)cc1
15%: max response [10, 20]
inactive: Potency [1] > 11.4 µM | activity change, negative = inhibition [2] -8.62% | activity change, negative = inhibition [4] -0.633% | activity, negative = inhibition [5] -2.05% | Potency [16] > 46 µM | outcome [7] | Potency [8] | Potency [17] | activation [19] -8.49% | activity change, negative = inhibition [10] 8.08% | Potency [11] | Potency [12] | Potency [13] | Potency [14] | Potency [15]
22%: max response [10, 21]
active: Potency [3] 15.8 µM | Potency [18] 7.94 µM

O=c1c(-c2ccc(F)cc2)nc2cnc(N3CCOCC3)nc2n1Cc1cccs1
9.38%: max response [10, 20]
inactive: Potency [1] > 11.4 µM | activity change, negative = inhibition [2] 14.2% | activity change, negative = inhibition [4] 13.3% | activity, negative = inhibition [5] 18.2% | Potency [16] > 46 µM | outcome [7] | Potency [8] | Potency [9] | activity change, negative = inhibition [10] -1.08% | Potency [11] | Potency [12] | Potency [13] | Potency [14] | Potency [15]
active: Potency [3] 12.6 µM
7.2%: max response [10, 21]

Cc1ccccc1-c1cc(N2CCN(C)CC2)ncn1
-4.04%: max response [10, 21]
3.49%: max response [10, 20]
inactive: Potency [1] > 11.4 µM | activity change, negative = inhibition [2] -0.925% | activity change, negative = inhibition [4] -7.69% | activity, negative = inhibition [5] -0.251% | Potency [6] > 46 µM | Potency [16] > 46 µM | outcome [7] | Potency [8] | activity change, negative = inhibition [10] -4.37% | Potency [11] | Potency [12] | Potency [13] | Potency [14] | Potency [15]

COc1ccc(-c2nc3cnc(N4CCOCC4)nc3n(-c3ccccc3)c2=O)cc1
22%: max response [10, 20]
inactive: Potency [1] > 11.4 µM | activity change, negative = inhibition [2] 25.7% | activity change, negative = inhibition [4] 23.9% | activity, negative = inhibition [5] 13.1% | Potency [16] > 46 µM | outcome [7] | Potency [8] | activity change, negative = inhibition [10] 1.08% | Potency [11] | Potency [12] | Potency [13] | Potency [14] | Potency [15]
21.4%: max response [10, 21]
